In the supplement of paper PMC8728848:
Shown is part of a subset that was picked to be rich in the strongest signals.

Experiments:
Assay in all cases: glycan array binding signal (z-score within array); higher = stronger binding
Details in all cases: glycan notation: IUPAC condensed, linker removed
[1] = target: Fuc(a1-2)Gal(b1-3)[Fuc(a1-4)]GlcNAc(b1-2)Man(a1-3)[Fuc(a1-2)Gal(b1-3)[Fuc(a1-4)]GlcNAc(b1-2)Man(a1-6)]Man(b1-4)GlcNAc(b1-4)[Fuc(a1-6)]GlcNAc(b1-4)[Fuc(a1-6)]GlcNAc
Method in brief: (§1)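 From the Consortium for Functional Glycomics database, 3228 arrays were curated, keeping only those whose protein sequence was available. Binding is given as a within-array Z-score averaged across arrays sharing a protein sequence and across linkers. Negative Z-scores can be read as non-binding.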

[2] = target: Fuc(a1-2)Gal(b1-4)[Fuc(a1-3)]GlcNAc(b1-2)Man(a1-3)[Fuc(a1-2)Gal(b1-4)[Fuc(a1-3)]GlcNAc(b1-2)Man(a1-6)]Man(b1-4)GlcNAc(b1-4)[Fuc(a1-6)]GlcNAc
Method in brief: as §1

[3] = target: Fuc(a1-2)[Gal(a1-3)]Gal(b1-3)GlcNAc
Method in brief: as §1

[4] = target: Fuc(a1-2)[GalNAc(a1-3)]Gal(b1-4)GlcNAc
Method in brief: as §1

[5] = target: Fuc(a1-3)[Gal(b1-4)]GlcNAc(b1-2)Man(a1-3)[Fuc(a1-3)[Gal(b1-4)]GlcNAc(b1-2)Man(a1-6)]Man(b1-4)GlcNAc(b1-4)GlcNAc
Method in brief: as §1

[6] = target: Gal(a1-3)Gal(b1-3)GlcNAc
Method in brief: as §1

[7] = target: Gal(a1-3)Gal(b1-4)GlcNAc(b1-2)Man
Method in brief: as §1

[8] = target: Gal(a1-4)Gal(b1-4)GlcNAc
Method in brief: as §1

[9] = target: Gal(a1-4)GlcNAc
Method in brief: as §1

[10] = target: Gal(b1-2)Gal
Method in brief: as §1

[11] = target: Gal(b1-3)Gal
Method in brief: as §1

[12] = target: Gal(b1-3)Gal(b1-4)GlcNAc
Method in brief: as §1

[13] = target: Gal(b1-3)GlcNAc(a1-6)Gal(b1-4)GlcNAc
Method in brief: as §1

[14] = target: Gal(b1-3)GlcNAc(b1-2)Man(a1-3)[Gal(b1-3)GlcNAc(b1-2)Man(a1-6)]Man(b1-4)GlcNAc(b1-4)[Fuc(a1-6)]GlcNAc
Method in brief: as §1

[15] = target: Gal(b1-3)GlcNAc(b1-6)Gal(b1-4)GlcNAc
Method in brief: as §1

[16] = target: Gal(b1-4)GlcNAc(b1-2)Man(a1-6)Man(b1-4)GlcNAc(b1-4)GlcNAc
Method in brief: as §1

[17] = target: Gal(b1-4)GlcNAc(b1-2)[Gal(b1-4)GlcNAc(b1-4)]Man(a1-3)[Gal(b1-4)GlcNAc(b1-2)Man(a1-6)]Man(b1-4)GlcNAc(b1-4)GlcNAc
Method in brief: as §1

[18] = target: Gal(b1-4)GlcNAc(b1-2)[Gal(b1-4)GlcNAc(b1-6)]Man(a1-6)[Gal(b1-4)GlcNAc(b1-2)Man(a1-3)]Man(b1-4)GlcNAc(b1-4)[Fuc(a1-6)]GlcNAc
Method in brief: as §1

[19] = target: Gal(b1-4)GlcNAc(b1-3)Gal(b1-3)GlcNAc
Method in brief: as §1

[20] = target: Gal(b1-4)GlcNAc(b1-3)Gal(b1-4)GlcNAc(b1-2)Man(a1-3)[Gal(b1-4)GlcNAc(b1-3)Gal(b1-4)GlcNAc(b1-2)Man(a1-6)]Man(b1-4)GlcNAc(b1-4)[Fuc(a1-6)]GlcNAc
Method in brief: as §1

[21] = target: Gal(b1-4)GlcNAc(b1-3)Gal(b1-4)GlcNAc(b1-3)Gal(b1-4)GlcNAc(b1-3)Gal(b1-4)GlcNAc(b1-2)Man(a1-3)[Gal(b1-4)GlcNAc(b1-3)Gal(b1-4)GlcNAc(b1-3)Gal(b1-4)GlcNAc(b1-3)Gal(b1-4)GlcNAc(b1-2)Man(a1-6)]Man(b1-4)GlcNAc(b1-4)[Fuc(a1-6)]GlcNAc
Method in brief: as §1

[22] = target: Gal(b1-4)GlcNAc(b1-3)Gal(b1-4)GlcNAc(b1-3)Gal(b1-4)GlcNAc(b1-3)Gal(b1-4)GlcNAc(b1-3)Gal(b1-4)GlcNAc(b1-2)Man(a1-3)[Gal(b1-4)GlcNAc(b1-3)Gal(b1-4)GlcNAc(b1-3)Gal(b1-4)GlcNAc(b1-3)Gal(b1-4)GlcNAc(b1-3)Gal(b1-4)GlcNAc(b1-2)Man(a1-6)]Man(b1-4)GlcNAc(b1-4)GlcNAc
Method in brief: as §1

[23] = target: Gal3S(b1-3)GalNAc
Method in brief: as §1

[24] = target: Gal3S(b1-4)Glc
Method in brief: as §1

[25] = target: Gal3S(b1-4)Glc6S
Method in brief: as §1

[26] = target: Gal3S6S(b1-4)GlcNAc
Method in brief: as §1

[27] = target: Glc(a1-4)Glc
Method in brief: as §1

[28] = target: GlcNAc(b1-3)Fuc
Method in brief: as §1

[29] = target: GlcNAc(b1-4)Gal(b1-4)GlcNAc
Method in brief: as §1

[30] = target: Kdn(a2-3)Gal(b1-4)Glc
Method in brief: as §1

[31] = target: Kdn(a2-3)Gal(b1-4)GlcNAc
Method in brief: as §1

[32] = target: Kdn(a2-3)Gal(b1-4)[Fuc(a1-3)]GlcNAc
Method in brief: as §1

[33] = target: Man(a1-2)Man(a1-2)Man(a1-3)Man
Method in brief: as §1

[34] = target: Man(a1-3)[Man(a1-6)]Man(b1-4)GlcNAc(b1-4)[Fuc(a1-6)]GlcNAc
Method in brief: as §1

[35] = target: Neu5Ac(a2-3)Gal
Method in brief: as §1

[36] = target: Neu5Ac(a2-3)Gal(b1-4)GlcNAc(b1-2)[Neu5Ac(a2-3)Gal(b1-4)GlcNAc(b1-6)]Man(a1-6)[Neu5Ac(a2-3)Gal(b1-4)GlcNAc(b1-2)Man(a1-3)]Man(b1-4)GlcNAc(b1-4)GlcNAc
Method in brief: as §1

[37] = target: Neu5Ac(a2-3)Gal(b1-4)GlcNAc(b1-3)Gal(b1-4)GlcNAc
Method in brief: as §1

[38] = target: Neu5Ac(a2-3)Gal(b1-4)GlcNAc(b1-3)Gal(b1-4)GlcNAc(b1-2)Man(a1-3)[Neu5Ac(a2-3)Gal(b1-4)GlcNAc(b1-3)Gal(b1-4)GlcNAc(b1-2)Man(a1-6)]Man(b1-4)GlcNAc(b1-4)GlcNAc
Method in brief: as §1

[39] = target: Neu5Ac(a2-3)Gal(b1-4)[Fuc(a1-3)]GlcNAc(b1-2)Man
Method in brief: as §1

[40] = target: Neu5Ac(a2-3)GalNAc
Method in brief: as §1

[41] = target: Neu5Ac(a2-6)Gal(b1-4)GlcNAc
Method in brief: as §1

[42] = target: Neu5Ac(a2-6)Gal(b1-4)GlcNAc(b1-2)Man(a1-6)Man(b1-4)GlcNAc(b1-4)GlcNAc
Method in brief: as §1

[43] = target: Neu5Ac(a2-6)Gal(b1-4)GlcNAc(b1-2)Man(a1-6)[Man(a1-3)]Man(b1-4)GlcNAc(b1-4)GlcNAc
Method in brief: as §1

[44] = target: Neu5Ac(a2-6)Gal(b1-4)GlcNAc(b1-3)Gal(b1-4)[Fuc(a1-3)]GlcNAc(b1-3)Gal(b1-4)[Fuc(a1-3)]GlcNAc
Method in brief: as §1

[45] = target: Neu5Ac(a2-8)Neu5Ac(a2-8)Neu5Ac
Method in brief: as §1

[46] = target: Neu5Ac9Ac(a2-3)Gal(b1-3)GlcNAc
Method in brief: as §1

[47] = target: Neu5Ac9Ac(a2-6)Gal(b1-4)GlcNAc
Method in brief: as §1

[48] = target: Neu5Gc(a2-3)Gal(b1-4)Glc
Method in brief: as §1

B1: FliD (Clostridium difficile) (protein)
chain: MSSISPVRVTGLSGNFDMEGIIEASMIRDKEKVNKAKQDQQIVKWKQEIYRDIIKESKNLYDKYLNGDSPNSITNKKAYSATRITSSDESIIVAKGSAGAEKINYQFAVSQMAEPAKVTIKLNSSDPIVQQFPPNASGASSLNIGGVNIPISEQDTTSTIVSKINSLCADNDIRASYSEMTGELIISRKQTGSSSDIDLKVIGNDSLAGQIASDNGITFTTDASGTKSAVVYGKNLEADVTDDQGRVTHISKEQNSFKIDNIDYNVNSKGSAKLVSVTDTEEATKNMKAFVDDYNALMDKVYGLVTTKKSKDYPPLTDEQKDDMTTEEIEKWEKKAKEGILRNDDELRAFVEDIQSMFFGDADTIIALRKLGISEHENYNKKGQISFNADTFSKALIDDSDKVYKALAGYSSNYDDKGMFEKLKKIVFEYSGSSASKLTKKAGMENSSSASQNVYSKQIAEQERNISRLVEKMNDKEKRLYAKYSALESLLNKYSSQMNYFSQAQGN
Question: With B1 as the binder, how does the “glycan array binding signal (z-score)” value [1] read?
Answer: -0.156

Question: What about the “glycan array binding signal (z-score)” value [2] of the same binder?
Answer: -0.162

Question: And the “glycan array binding signal (z-score)” value [3]?
Answer: 1.88

Question: And the “glycan array binding signal (z-score)” value [4]?
Answer: -0.235

Question: What about the “glycan array binding signal (z-score)” value [5] of the same binder?
Answer: -0.161

Question: And the “glycan array binding signal (z-score)” value [6]?
Answer: 12.1

Question: What about the “glycan array binding signal (z-score)” value [7] of the same binder?
Answer: -0.211

Question: What about the “glycan array binding signal (z-score)” value [8] of the same binder?
Answer: -0.161

Question: What about the “glycan array binding signal (z-score)” value [9] of the same binder?
Answer: 1.22

Question: And the “glycan array binding signal (z-score)” value [10]?
Answer: 1.49

Question: What about the “glycan array binding signal (z-score)” value [11] of the same binder?
Answer: -0.262

Question: What about the “glycan array binding signal (z-score)” value [12] of the same binder?
Answer: -0.236

Question: What about the “glycan array binding signal (z-score)” value [13] of the same binder?
Answer: -0.181

Question: And the “glycan array binding signal (z-score)” value [14]?
Answer: -0.117

Question: What about the “glycan array binding signal (z-score)” value [15] of the same binder?
Answer: 0.007

Question: And the “glycan array binding signal (z-score)” value [16]?
Answer: -0.233

Question: And the “glycan array binding signal (z-score)” value [17]?
Answer: -0.254

Question: What about the “glycan array binding signal (z-score)” value [18] of the same binder?
Answer: -0.222

Question: And the “glycan array binding signal (z-score)” value [19]?
Answer: -0.084

Question: And the “glycan array binding signal (z-score)” value [20]?
Answer: 1.44

Question: And the “glycan array binding signal (z-score)” value [21]?
Answer: 1.2

Question: What about the “glycan array binding signal (z-score)” value [22] of the same binder?
Answer: -0.072

Question: And the “glycan array binding signal (z-score)” value [23]?
Answer: 0.678

Question: And the “glycan array binding signal (z-score)” value [24]?
Answer: 3.41

Question: And the “glycan array binding signal (z-score)” value [25]?
Answer: 1.24

Question: And the “glycan array binding signal (z-score)” value [26]?
Answer: -0.201

Question: What about the “glycan array binding signal (z-score)” value [27] of the same binder?
Answer: -0.054

Question: What about the “glycan array binding signal (z-score)” value [28] of the same binder?
Answer: -0.089

Question: And the “glycan array binding signal (z-score)” value [29]?
Answer: -0.232

Question: And the “glycan array binding signal (z-score)” value [30]?
Answer: -0.172

Question: What about the “glycan array binding signal (z-score)” value [31] of the same binder?
Answer: -0.204

Question: What about the “glycan array binding signal (z-score)” value [32] of the same binder?
Answer: 0.919

Question: And the “glycan array binding signal (z-score)” value [33]?
Answer: -0.247

Question: And the “glycan array binding signal (z-score)” value [34]?
Answer: -0.274

Question: And the “glycan array binding signal (z-score)” value [35]?
Answer: -0.168

Question: And the “glycan array binding signal (z-score)” value [36]?
Answer: -0.056

Question: And the “glycan array binding signal (z-score)” value [37]?
Answer: -0.084

Question: What about the “glycan array binding signal (z-score)” value [38] of the same binder?
Answer: -0.025

Question: And the “glycan array binding signal (z-score)” value [39]?
Answer: -0.222

Question: What about the “glycan array binding signal (z-score)” value [40] of the same binder?
Answer: 1.09

Question: What about the “glycan array binding signal (z-score)” value [41] of the same binder?
Answer: -0.197

Question: And the “glycan array binding signal (z-score)” value [42]?
Answer: -0.179

Question: And the “glycan array binding signal (z-score)” value [43]?
Answer: -0.197

Question: And the “glycan array binding signal (z-score)” value [44]?
Answer: -0.193

Question: What about the “glycan array binding signal (z-score)” value [45] of the same binder?
Answer: -0.239

Question: And the “glycan array binding signal (z-score)” value [46]?
Answer: 0.957

Question: And the “glycan array binding signal (z-score)” value [47]?
Answer: -0.19

Question: And the “glycan array binding signal (z-score)” value [48]?
Answer: -0.194
